Among the data in article PMC11574364 are binding signal values, retold here.

Targets include RBMXL1 (Homo sapiens, UniProt Q96E39); IGF2BP2(3-4) (Homo sapiens, UniProt Q9Y6M1); STAU1(2) (Homo sapiens, UniProt O95793); SETD1A (Homo sapiens, UniProt O15047); IGF2BP1(3-4) (Homo sapiens, UniProt Q9NZI8); VIGILIN(6-10) (Homo sapiens, UniProt Q00341).
What all share (assay): protein domain microarray probed with biotinylated miRNA; Domain array: 20 mM Tris-HCl pH 7.4, 200 mM KCl, 0.2 mM EDTA, 0.05% NP40, 2 ug/ul heparin, overnight 4 C. ORF array: PBS pH 7.0 with RNase inhibitor, 100 ng RNA; high values mean tight binding
Details in all cases: ssRNA

Another assay concerns the target T1, NOVA2(3) (Homo sapiens, UniProt Q9UNW9).
T1 sequence: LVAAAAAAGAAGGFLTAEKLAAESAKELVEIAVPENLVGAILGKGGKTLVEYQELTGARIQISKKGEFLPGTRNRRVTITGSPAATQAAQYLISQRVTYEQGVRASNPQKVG

The next assay has as its target T2, RNPC3(2) (Homo sapiens, UniProt Q96LT9).
T2 sequence: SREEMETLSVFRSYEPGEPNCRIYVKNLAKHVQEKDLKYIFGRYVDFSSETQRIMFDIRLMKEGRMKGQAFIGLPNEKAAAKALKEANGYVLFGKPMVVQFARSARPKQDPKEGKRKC

The target in a further assay is T3, RBM38 (Homo sapiens, UniProt Q9H0Z9).
T3 sequence: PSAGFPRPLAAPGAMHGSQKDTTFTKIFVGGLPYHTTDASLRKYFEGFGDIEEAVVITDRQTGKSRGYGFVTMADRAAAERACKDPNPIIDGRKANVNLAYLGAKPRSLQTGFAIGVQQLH

The next assay deals with T4, RBM18 (Homo sapiens, UniProt Q96H35).
T4 sequence: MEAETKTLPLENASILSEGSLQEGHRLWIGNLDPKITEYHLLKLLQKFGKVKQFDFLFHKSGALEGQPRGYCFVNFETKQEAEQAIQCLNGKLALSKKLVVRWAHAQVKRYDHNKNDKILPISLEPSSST

Sequence of IGF2BP2(3-4) (Q9Y6M1 410-599): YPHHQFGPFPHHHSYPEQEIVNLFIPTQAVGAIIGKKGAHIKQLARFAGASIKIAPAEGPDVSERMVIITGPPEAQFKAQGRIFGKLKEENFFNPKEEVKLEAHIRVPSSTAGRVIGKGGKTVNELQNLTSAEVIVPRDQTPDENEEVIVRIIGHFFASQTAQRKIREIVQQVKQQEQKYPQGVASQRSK
Sequence of SETD1A (O15047 60-200): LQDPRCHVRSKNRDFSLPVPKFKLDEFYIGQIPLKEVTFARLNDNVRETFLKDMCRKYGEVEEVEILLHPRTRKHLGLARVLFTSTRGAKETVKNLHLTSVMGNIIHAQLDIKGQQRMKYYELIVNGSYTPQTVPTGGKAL
Sequence of VIGILIN(6-10) (Q00341 495-900): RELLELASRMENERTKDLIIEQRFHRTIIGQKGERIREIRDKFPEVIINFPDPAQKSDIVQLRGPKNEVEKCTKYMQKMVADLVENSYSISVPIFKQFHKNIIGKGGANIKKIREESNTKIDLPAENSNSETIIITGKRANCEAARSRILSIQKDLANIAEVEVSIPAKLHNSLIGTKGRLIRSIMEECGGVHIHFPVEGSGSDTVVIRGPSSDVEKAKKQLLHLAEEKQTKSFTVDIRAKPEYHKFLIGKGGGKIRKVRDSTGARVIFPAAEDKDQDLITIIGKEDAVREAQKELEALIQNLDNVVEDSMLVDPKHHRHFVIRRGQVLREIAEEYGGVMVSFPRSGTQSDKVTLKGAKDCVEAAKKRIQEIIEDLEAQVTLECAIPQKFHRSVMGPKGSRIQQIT
Sequence of STAU1(2) (O95793 164-271): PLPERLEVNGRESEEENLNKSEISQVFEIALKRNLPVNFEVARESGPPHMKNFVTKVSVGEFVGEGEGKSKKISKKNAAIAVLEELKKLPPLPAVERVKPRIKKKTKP
Sequence of IGF2BP1(3-4) (Q9NZI8 388-577): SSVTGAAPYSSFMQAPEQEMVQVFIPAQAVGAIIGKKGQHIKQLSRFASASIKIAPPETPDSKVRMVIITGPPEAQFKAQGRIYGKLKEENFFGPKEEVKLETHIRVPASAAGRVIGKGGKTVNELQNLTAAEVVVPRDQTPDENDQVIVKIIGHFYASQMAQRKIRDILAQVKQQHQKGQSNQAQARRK
Sequence of RBMXL1 (Q96E39 1-110): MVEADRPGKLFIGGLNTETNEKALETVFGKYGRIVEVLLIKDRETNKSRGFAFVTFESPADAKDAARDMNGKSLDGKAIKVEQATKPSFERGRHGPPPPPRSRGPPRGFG

Regarding UGAGGUAGUAGGUUGUAUGGUU, the binding signal with NOVA2(3) is 144 ± 61.5 fluorescence intensity; with RNPC3(2), 130 ± 69.7 fluorescence intensity; with RBMXL1 it was 805 ± 10.1 fluorescence intensity; with RBM38, 1540 ± 34.6 fluorescence intensity; with IGF2BP2(3-4), 1720 ± 120 fluorescence intensity; with STAU1(2), 78.8 ± 6.29 fluorescence intensity. The binding signal was determined as 99.9 ± 23.9 fluorescence intensity in the assay with SETD1A, 1615 ± 5.45 fluorescence intensity with IGF2BP1(3-4), 270 ± 12.9 fluorescence intensity with VIGILIN(6-10) and 291 ± 10.4 fluorescence intensity with RBM18.
On to UGAGGUAGUAGGUUGUAUAGUU, for which the binding signal worked out at 49.4 ± 3.28 fluorescence intensity in the assay with NOVA2(3); 32.3 ± 6.65 fluorescence intensity with RNPC3(2); 300 ± 36.4 fluorescence intensity with RBMXL1; 631 ± 19.8 fluorescence intensity in the assay with RBM38; 412 ± 46 fluorescence intensity in the assay with IGF2BP2(3-4); 36 ± 1.17 fluorescence intensity in the assay with SETD1A. Moreover, the binding signal with IGF2BP1(3-4) came out at 262 ± 8.37 fluorescence intensity; with VIGILIN(6-10) it was 26.1 ± 2.47 fluorescence intensity; with RBM18, 110 ± 9.81 fluorescence intensity.
In the case of UGAGGUAGUAGGUUGUGUGGUU, the binding signal with NOVA2(3) came out at 271 ± 8.31 fluorescence intensity; with RNPC3(2) it was 301 ± 43.8 fluorescence intensity; with RBMXL1 it was 981 ± 17.4 fluorescence intensity; with RBM38, 1950 ± 73.9 fluorescence intensity; in the assay with IGF2BP2(3-4), 1420 ± 38.2 fluorescence intensity; with STAU1(2), 123 ± 31.3 fluorescence intensity. The binding signal in the assay with SETD1A came to 213 ± 11.9 fluorescence intensity; with IGF2BP1(3-4), 1118 ± 5.57 fluorescence intensity; in the assay with VIGILIN(6-10) it was 498 ± 6.91 fluorescence intensity; with RBM18 it was 312 ± 45.3 fluorescence intensity.
CAGUGCAAUGAUGAAAGGGCAU: the binding signal with NOVA2(3) was 508 ± 29.8 fluorescence intensity; in the assay with RNPC3(2) it was 138 ± 35.8 fluorescence intensity; in the assay with RBMXL1, 1000 ± 56.8 fluorescence intensity; with RBM38, 1690 ± 55.6 fluorescence intensity; with IGF2BP2(3-4), 904 ± 85.6 fluorescence intensity; with STAU1(2), 23.7 ± 6.78 fluorescence intensity. In addition, the binding signal with SETD1A amounted to 64.7 ± 9.41 fluorescence intensity; with IGF2BP1(3-4) it was 436 ± 8.23 fluorescence intensity; with VIGILIN(6-10), 43.4 ± 1.94 fluorescence intensity; with RBM18, 248.1 ± 1.58 fluorescence intensity.
For AGAGGUAGUAGGUUGCAUAGUU, the binding signal is 1853 ± 17.2 fluorescence intensity with NOVA2(3); 168 ± 44.9 fluorescence intensity in the assay with RNPC3(2); 1390 ± 47.7 fluorescence intensity with RBMXL1; 2315 ± 13.9 fluorescence intensity with RBM38; 1780 ± 95.8 fluorescence intensity with IGF2BP2(3-4); 52.2 ± 5.35 fluorescence intensity in the assay with STAU1(2). The binding signal with SETD1A amounted to 95.585 ± 0.0212 fluorescence intensity; with IGF2BP1(3-4), 955 ± 10.5 fluorescence intensity; with VIGILIN(6-10) it was 91.1 ± 6.12 fluorescence intensity; with RBM18, 316 ± 12.6 fluorescence intensity.
Take UAGCUUAUCAGACUGAUGUUGA: the binding signal came to 63.2 ± 4.35 fluorescence intensity with NOVA2(3); 72.3 ± 78 fluorescence intensity in the assay with RNPC3(2); 96.9 ± 4.67 fluorescence intensity with RBMXL1; 1790 ± 23.9 fluorescence intensity in the assay with RBM38; 59.8 ± 2.54 fluorescence intensity with IGF2BP2(3-4); 23.2 ± 2.69 fluorescence intensity in the assay with SETD1A. For the same sequence, the binding signal stood at 22 ± 1.81 fluorescence intensity with IGF2BP1(3-4) and 72.6 ± 4.62 fluorescence intensity in the assay with RBM18.
